Consider 16 compounds from PubChem BioAssay.

The target of one experiment is Albumin (Bos taurus) (UniProt P02769). The experiment is described as follows: compounds binding labelled BSA control protein – biochemical, small-molecule microarray, Alexa647 label, 635/667 nm fluorescence, artefact control for SMM control protein annotation, profiling panel (AID 1118).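 Also: score merges 667 nm emission intensity and signal-to-noise per printed compound spot.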 Particulars: BSA-A647 binding, fluorescence 635 nm, higher = more signal.
Sequence of Albumin (Bos taurus) (P02769 whole entry, looked up): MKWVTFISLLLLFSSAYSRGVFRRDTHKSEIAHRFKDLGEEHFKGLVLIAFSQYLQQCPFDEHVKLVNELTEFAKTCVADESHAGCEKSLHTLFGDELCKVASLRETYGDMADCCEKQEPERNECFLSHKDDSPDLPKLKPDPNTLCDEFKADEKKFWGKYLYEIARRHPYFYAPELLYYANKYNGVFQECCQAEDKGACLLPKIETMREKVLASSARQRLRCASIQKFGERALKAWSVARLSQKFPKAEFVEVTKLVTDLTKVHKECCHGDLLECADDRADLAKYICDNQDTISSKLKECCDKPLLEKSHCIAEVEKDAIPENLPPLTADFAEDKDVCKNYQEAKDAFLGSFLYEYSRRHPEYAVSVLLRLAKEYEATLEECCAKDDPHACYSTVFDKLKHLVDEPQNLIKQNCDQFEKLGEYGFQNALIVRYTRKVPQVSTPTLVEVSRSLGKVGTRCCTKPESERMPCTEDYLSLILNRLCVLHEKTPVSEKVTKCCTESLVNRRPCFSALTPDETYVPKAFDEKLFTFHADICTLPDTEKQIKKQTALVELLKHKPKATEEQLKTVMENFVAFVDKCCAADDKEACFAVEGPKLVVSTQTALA
Experiment [1] can be described thus: probe aXIP binding to arrayed compounds – biochemical, NeuroSMM set, 635/667 nm fluorescence, primary screen (AID 1119).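 Also: probe is the protein aXip251-270 applied at 1 µg/mL to compound-printed slides; binding of probe to printed compounds measured as 667 nm fluorescence plus signal to noise.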 Particulars: small-molecule microarray, higher = more signal, called active from +8 up or from −8 down.
Experiment [2] is described as follows: probe aNOTCH3 binding on compound microarray – biochemical, small-molecule microarray, 635/667 nm fluorescence, primary screen (AID 1120).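 Also: probe is a biotin-tagged antibody raised against NOTCH3 rather than NOTCH3 protein; score merges spot fluorescence near 667 nm with spot signal to noise.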 The following applies: higher = more signal.
A short description of experiment [3]: probe aNOTCH2 binding on compound microarray – biochemical, small-molecule microarray, 635/667 nm fluorescence, primary screen (AID 1121).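 Also: score merges feature fluorescence read at 667 nm with its signal to noise.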 Particulars: higher = more signal.
Experiment [4] deals with Carbonic anhydrase 2 (Homo sapiens) (UniProt P00918). The experiment is described as follows: compounds binding carbonic anhydrase 2 – biochemical, small-molecule microarray, Alexa647-labelled CAII, profiling panel (AID 1122). Particulars: CAII-A647 binding fluorescence, higher = more signal.
Experiment [5] can be described thus: COS7 lysate on small-molecule microarray, probe aHis, 635 nm (AID 1123).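 Also: z-score combines 667nm fluorescence intensity with signal-to-noise per printed compound spot.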 Particulars: COS7 cell lysate, fluorescence, higher = more signal.
The nature of experiment [6]: probe aLAP1 signal on lysate-treated microarray – cell lysate, small-molecule microarray, COS7 lysate, primary screen (AID 1124).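 Also: lysate comes from COS7 cells expressing LAP1 and is applied at 0.3 µg/mL; score merges spot fluorescence near 667 nm with signal-to-noise over triplicate slides.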 The following applies: probe aLAP1, fluorescence, higher = more signal.
The next experiment concerns Sam68 (KHDRBS1). Put plainly: compounds binding KHDRBS1 protein – biochemical, small-molecule microarray, 635 nm fluorescence, primary screen (AID 1125).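 Also: score merges 667 nm channel intensity with signal to noise over triplicate slides.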 Particulars: higher = more signal.
In experiment [7] the test system is Chordin-like protein 2 (CHRDL2). Put plainly: compounds binding chordin-like 2 – biochemical, small-molecule microarray, 635 nm fluorescence, primary screen (AID 1126).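 Also: printed compound slides probed with Chrdl2 protein at 4 µg/mL for 1 h at 4 C; score merges 667 nm emission intensity with signal to noise over three replicate slides.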 Particulars: fluorescence 635 nm, higher = more signal.
Experiment [8] has as its target Concanavalin-A (Canavalia ensiformis) (UniProt P02866). The experiment is described as follows: compounds binding concanavalin A lectin – biochemical, small-molecule microarray, Alexa647 label, 635 nm, artefact control for SMM control protein annotation, primary screen (AID 1127).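 Also: z combines 667 nm emission intensity with signal-to-noise across three replicate slides.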 Particulars: ConA-A647 binding fluorescence, higher = more signal.

Structures are written as SMILES. Active and inactive are the calls of the source.

Sequence of Concanavalin-A (Canavalia ensiformis) (P02866 whole entry, looked up): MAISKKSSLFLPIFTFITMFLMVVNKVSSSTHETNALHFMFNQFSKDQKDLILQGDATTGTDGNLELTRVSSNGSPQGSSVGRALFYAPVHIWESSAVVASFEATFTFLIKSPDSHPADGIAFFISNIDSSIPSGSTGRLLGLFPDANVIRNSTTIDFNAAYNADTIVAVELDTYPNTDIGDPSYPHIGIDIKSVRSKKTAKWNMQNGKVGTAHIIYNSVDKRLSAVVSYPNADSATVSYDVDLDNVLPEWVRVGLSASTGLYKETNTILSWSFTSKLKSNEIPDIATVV

For the compound `COC(=O)[C@@]1(Cc2ccc(F)cc2)[C@H]2c3cc(C(=O)N(C)C)n(Cc4cc(F)cc5c4OCOC5)c3C[C@H]2CN1C(=O)c1ccccc1`, the composite z-score in the experiment with Albumin (Bos taurus) was 1.07; in [2] it was 0.24; in experiment [3], 0.105; in experiment [4], 0.376; in experiment [5], 2.97; in [6], 0.271. In addition, the figures for the composite z-score (in the experiment with Sam68 (KHDRBS1); in experiment [7]; in experiment [8]) were 1.33, -0.535 and 1.04, respectively. In [1], the composite Z-score was -0.199 (inactive).

For `COC(=O)C(CC#Cc1ccc2c(c1)[C@]1(C(=O)N2)[C@H](c2ccccc2OCCO)N2[C@H](c3ccccc3)[C@H](c3ccccc3)OC(=O)[C@H]2[C@@H]1C(=O)NC[C@H](O)c1ccccc1)C(=O)OC`, the composite z-score with Albumin (Bos taurus) is 0.42; in [2], -0.19; in [3] it was 0.0537; in experiment [4] it was 0.544; in experiment [5] it was 1.83; in experiment [6] it was 0.445. The composite z-score in the experiment on Sam68 (KHDRBS1) was determined as 0.947; in experiment [7], 0.285; in experiment [8] it was 1.12. Moreover, the composite Z-score in experiment [1] is 0.231 (inactive).

With `C[C@]1(C(=O)NC2CC2)c2ccccc2C(=O)N(Cc2ccccc2)[C@H]1c1ccc(CO)cc1`, the composite z-score was -1.91 with Albumin (Bos taurus); -0.337 in experiment [2]; -0.105 in experiment [3]; 0.168 in experiment [4]; -0.163 in [5]; 0.11 in [6]. Moreover, the composite z-score in the experiment with Sam68 (KHDRBS1) is -0.958; in [7], -0.771; in [8], -1.21. In addition, in [1], the composite Z-score is -0.504 (inactive).

For the compound `COc1ccc([Si](C)(C)[C@H]2[C@H](CCO)O[C@@]3(C(=O)N(Cc4cccc(N5C(=O)COc6ccccc65)c4)c4ccccc43)[C@@H]2C)cc1`, the composite z-score in the experiment with Albumin (Bos taurus) was 0.336; in experiment [2], -0.0343; in [3] it was 0.0425; in [4], 0.338; in [5], 0.317; in experiment [6], 0.232. Moreover, the values for the composite z-score (in the experiment with Sam68 (KHDRBS1); in experiment [7]; in experiment [8]) were 0.297, 0.0083 and 0.567, respectively. In experiment [1], the composite Z-score was 0.0953 (inactive).

On to `CC(C)(C)N1CC=CC23O[C@@H]4C=CCOC(=O)[C@@H]4[C@H]2C(=O)N(CCCCCCO)[C@@H]3C1=O` (stereo not given in full), for which the composite z-score with Albumin (Bos taurus) was 0.277; in [2], -0.359; in [3], -0.112; in [4], 0.879; in experiment [5] it was -0.112; in experiment [6], 0.483. Also, the values for the composite z-score (in the experiment with Sam68 (KHDRBS1); in experiment [7]; in experiment [8]) were -0.551, -0.677 and -0.375, respectively. In [1], the composite Z-score is 0.395 (inactive).

`CCOC(=O)C[C@H]1[C@H](OC(=O)c2ccccc2-c2ccccc2)[C@@H](NC(=O)c2ccc(-c3ccccc3)cc2)c2cc(OCCCO)ccc2N1C(=O)c1ccc2ccccc2n1`: the composite z-score with Albumin (Bos taurus) is 0.275; in [2], 0.0715; in experiment [3], -0.0441; in [4], 0.131; in experiment [5], 0.406; in experiment [6], 0.272. Further, the composite z-score in the experiment on Sam68 (KHDRBS1) is 1.06; in experiment [7], 0.304; in experiment [8], 0.513. Besides, the composite Z-score in experiment [1] is 0.367 (inactive).

Regarding `COCCOC(=O)N1C(=O)[C@@]2(c3cc(C#CC4(O)CCCCCC4)ccc31)[C@H](c1ccc(O)cc1)N1[C@H](c3ccccc3)[C@H](c3ccccc3)OC(=O)[C@H]1[C@@H]2C(=O)NC[C@H](O)c1ccccc1`, the composite z-score was 0.179 in the experiment with Albumin (Bos taurus); -0.0133 in experiment [2]; 0.0296 in experiment [3]; 0.522 in experiment [4]; 2.46 in [5]; 1.46 in experiment [6]. Besides, the composite z-score turned out to be 1.3 with Sam68 (KHDRBS1), 0.97 in [7] and 1.02 in [8]. Besides, the composite Z-score in [1] was 0.534 (inactive).

As for `CN(C)CCCCNC(=O)[C@@H]1C[C@@H]2C(=O)N[C@@H](Cc3ccccc3)C(=O)N2[C@@H]1c1cccc(OCCO)c1`, the composite z-score is -0.0493 in the experiment with Albumin (Bos taurus); -0.239 in experiment [2]; -0.153 in [3]; 0.74 in experiment [4]; 2.59 in experiment [5]; 1.11 in experiment [6]. The composite z-score was 1.06 in the experiment on Sam68 (KHDRBS1), 1.08 in experiment [7] and 1.07 in experiment [8]. Further, the composite Z-score in experiment [1] is 1.1 (inactive).

Turning to `O=C1C2C=CC(C(O)c3ccc(Br)cc3)N(Nc3ccccc3F)C2C(=O)N1c1ccccc1` (stereo not given), the composite z-score was 0.826 with Albumin (Bos taurus); -0.038 in [2]; -0.126 in [3]; 0.762 in experiment [4]; 1.58 in experiment [5]; 0.358 in experiment [6]. Further, the composite z-score amounted to 0.68 in the experiment with Sam68 (KHDRBS1), 0.0957 in experiment [7] and 0.667 in experiment [8]. Besides, the composite Z-score in [1] was 0.0051 (inactive).

Regarding `COc1cc(OC)c(C(O)C2C=CC3C(=O)N(c4ccccc4)C(=O)C3N2Nc2ccccc2)cc1Br` (stereo not given), the composite z-score in the experiment with Albumin (Bos taurus) was 0.911; in experiment [2] it was 0.245; in experiment [3], -0.117; in experiment [4] it was 0.457; in experiment [5], 1.33; in experiment [6], 0.468. In addition, the composite z-score in the experiment with Sam68 (KHDRBS1) is 1.19; in experiment [7], -1.07; in experiment [8], 1.1. Also, the composite Z-score in [1] was -0.565 (inactive).

`CC(C)C(CO)N1C(=O)[C@@H]2C3C(=O)OCCC/C=C\[C@H]3OC23C=CCN(C(C)(C)C)C(=O)[C@@H]13` (stereo not given in full): the composite z-score in the experiment with Albumin (Bos taurus) is -0.632; in experiment [2], -0.304; in experiment [3], -0.156; in experiment [4] it was 0.815; in [5], -0.12; in [6] it was -0.281. In addition, the composite z-score with Sam68 (KHDRBS1) is -0.142; in experiment [7], -0.438; in experiment [8] it was -1.47. Moreover, the composite Z-score in experiment [1] was -0.115 (inactive).

Consider `COC(=O)c1c2oc(c1C(=O)OC)C(=O)N(Cc1ccccc1)Cc1cn(nn1)C[C@H](Cc1ccccc1)NC(=O)N[C@H](CO)CC2`, for which the composite z-score with Albumin (Bos taurus) was 0.784; in [2], -0.0918; in experiment [3], -0.14; in [4], 0.778; in experiment [5], 0.87; in experiment [6], 0.487. Moreover, the figures for the composite z-score (in the experiment with Sam68 (KHDRBS1); in experiment [7]; in [8]) were 0.636, 0.369 and 0.861, respectively. In addition, in experiment [1], the composite Z-score was 0.535 (inactive).

For the compound `COCCOC(=O)N1C(=O)[C@@]2(c3cc(C#CC4=CCCCC4)ccc31)[C@H](C(=O)N1CCCCCCC1)[C@H]1C(=O)O[C@H](c3ccccc3)[C@H](c3ccccc3)N1[C@@H]2c1ccc(O)cc1`, the composite z-score turned out to be 0.25 with Albumin (Bos taurus); 0.183 in experiment [2]; 0.103 in [3]; 0.334 in experiment [4]; 2.17 in [5]; 0.147 in experiment [6]. Besides, the results for the composite z-score (in the experiment with Sam68 (KHDRBS1); in experiment [7]; in experiment [8]) were 1.25, 0.277 and 0.622, respectively. Also, in experiment [1], the composite Z-score was 0.0769 (inactive).

Turning to `CCOC(=O)C[C@H]1[C@H](OC(=O)c2cc3ccccc3oc2=O)[C@@H](NC(=O)c2ccc(-c3ccccc3)cc2)c2cc(OCCCO)ccc2N1C(=O)c1ccccc1`, the composite z-score is 0.551 with Albumin (Bos taurus); 0.242 in [2]; -0.0971 in experiment [3]; 0.274 in experiment [4]; 0.716 in experiment [5]; -0.0433 in experiment [6]. The composite z-score in the experiment on Sam68 (KHDRBS1) came out at 1.32; in experiment [7], 0.475; in experiment [8], 0.858. Also, the composite Z-score in [1] was -0.0549 (inactive).

On to `COCCOC(=O)N1C(=O)[C@@]2(c3cc(C#CC4=CCCCC4)ccc31)[C@H](c1ccc(OCCO)cc1)N1[C@H](c3ccccc3)[C@H](c3ccccc3)OC(=O)[C@H]1[C@@H]2C(=O)N1CCN(c2ncccn2)CC1`, for which the composite z-score in the experiment with Albumin (Bos taurus) is 0.737; in experiment [2], 0.0596; in experiment [3] it was -0.158; in experiment [4], 0.425; in experiment [5], 0.477; in experiment [6] it was 0.677. The composite z-score amounted to 1.31 with Sam68 (KHDRBS1), 0.48 in experiment [7] and 0.713 in experiment [8]. The composite Z-score in experiment [1] was -0.648 (inactive).

Take `C=CCC(OC(C)=O)[C@@H]1[C@@H](N(Cc2ccc(-c3cccc(C(F)(F)F)c3)o2)C(=O)c2ccc(-c3ccccc3)cc2)c2cc(OCCCO)ccc2N1C(=O)c1ccc2ccccc2n1` (stereo not given in full): the composite z-score is -0.267 in the experiment with Albumin (Bos taurus); -0.0077 in experiment [2]; 0.357 in experiment [3]; -0.232 in experiment [4]; 0.266 in experiment [5]; -0.154 in experiment [6]. Also, the composite z-score in the experiment on Sam68 (KHDRBS1) was -0.734; in [7] it was 0.198; in experiment [8], -0.458. Also, the composite Z-score in [1] is -0.219 (inactive).
